Screening results from PubChem.
USP1-UAF1 inh: USP1/UAF1 (human) deubiquitinase inhibition. recombinant USP1/UAF1, Ub-Rhodamine cleavage fluorescence. O94782. hit rate 0.23% among 390,000. Potency, µM (doses to about 57.1 µM), most hits filed as inhibitors; note: nearly all actives have a fitted effect of over 60% in size
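In this screen, compounds sit with the deubiquitinase complex (1nM) for 15 min at room temperature before Ub-Rho is added at 150nM final. Fluorescence rise is then followed for 6 reads every 60 seconds.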
Tb PGK inh: T. brucei PGK inhibition | P07378 | Potency, µM (doses to about 57.5 µM), usual class: inhibitors | hit rate 0.043% among 380,000 | AID 602233 | PGK/GAPDH coupled, Kinase-Glo luminescence, 60 min; note: nearly all actives have a fitted effect of over 60% in size
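Luminescent ATP detection (Kinase-Glo Plus) follows a 60-minute room-temperature incubation, with wells lacking PGK as controls. Buffer: 100 mM TEA (pH 7.6), 5 mM MgCl2, 0.01% Tween-20. Coupling enzyme GAPDH (100 nM final) supplies unstable 1,3-BPG in-well.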
PI4K2A inh: inhibitors of human PI4K2A; purified PI4K2A, ADP-Glo luminescence, 1 h; stronger effect = lower value; activity change, negative = inhibition, % at 76.9 µM; hit rate 0.13% among 420,000; AID 1346378; in the data active = activity change below about -50%; inconclusive = mostly about -30% to -49%
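In this quantitative HTS, ADP production by PI4K2A was quantified luminescently after 1 h at ambient temperature; 100 microM adenosine served as plate-quality control.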
GLS inhibitor: inhibitors of human glutaminase (GLS) | O94925 | GLS enzymatic activity, qHTS titration | Potency, µM (titrated, usually from 45.5 µM), most hits filed as inhibitors | hit rate 0.21% among 410,000 | AID 624170
Target sequence (O94925 whole entry, looked up): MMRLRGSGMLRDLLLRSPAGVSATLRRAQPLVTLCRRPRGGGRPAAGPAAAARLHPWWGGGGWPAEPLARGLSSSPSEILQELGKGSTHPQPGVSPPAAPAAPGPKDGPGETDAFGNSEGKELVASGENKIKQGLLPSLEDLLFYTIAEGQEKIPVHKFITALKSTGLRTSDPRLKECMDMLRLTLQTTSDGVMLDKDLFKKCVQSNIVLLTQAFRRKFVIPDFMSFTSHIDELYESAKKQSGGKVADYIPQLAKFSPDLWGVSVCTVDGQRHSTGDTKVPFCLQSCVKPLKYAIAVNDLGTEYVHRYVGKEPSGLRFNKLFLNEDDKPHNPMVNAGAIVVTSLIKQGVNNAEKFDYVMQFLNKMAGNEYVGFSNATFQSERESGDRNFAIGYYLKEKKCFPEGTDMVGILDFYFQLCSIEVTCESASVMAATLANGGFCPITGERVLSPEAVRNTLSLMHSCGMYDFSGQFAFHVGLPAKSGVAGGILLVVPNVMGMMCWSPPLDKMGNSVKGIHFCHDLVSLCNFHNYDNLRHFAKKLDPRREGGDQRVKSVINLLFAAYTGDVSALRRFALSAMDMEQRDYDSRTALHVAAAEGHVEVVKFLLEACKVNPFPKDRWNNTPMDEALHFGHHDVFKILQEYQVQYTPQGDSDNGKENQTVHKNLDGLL
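Human kidney-isoform GLS in 45 mM KH2PO4 pH 8.2, 0.02% Tween-20, with compound, started with 1mM L-Glutamine (added stock). Glutamate oxidase/HRP/Amplex red coupled fluorescence read at start and after 30 min at RT.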
Large screens that a line does not name were inactive. An excerpt weighted towards active compounds, which were near 0.53% of everything screened. Unless noted, calls come from the whole dose curve; as a rule, active = well fitted curve in the direction sought with a large enough effect; inconclusive = small, poorly fitted or top-dose-only effect, or another doubt; inactive = no such curve, though single readings can be large; an effect the other way counts as inactive or inconclusive.

Cc1ccc(NC2=C/C(=N\S(=O)(=O)c3cccs3)c3ccccc3C2=O)c(C)c1	USP1-UAF1 inh 2µM, PI4K2A inh inconclusive
Cc1ccc(OCc2ccoc2C(=O)O)cc1C	Tb PGK inh inconclusive, GLS inhibitor 18µM
CCC(C(=O)O)c1ccc(N2Cc3ccccc3C2=O)cc1 (stereo unspecified)	none (no result: USP1-UAF1 inh, Tb PGK inh, GLS inhibitor)
CCC(C(=O)O)C1OC(C(C)C(O)C(C)C(=O)C(CC)C2OC3(C=CC(O)C4(CCC(C)(C5CCC(O)(CC)C(C)O5)O4)O3)C(C)CC2C)C(C)CC1C (stereo unspecified)	none (no result: USP1-UAF1 inh, Tb PGK inh, PI4K2A inh)
COc1cc(-c2nnc(SCC(=O)Nc3ccc4c(c3)OCCO4)o2)cc(OC)c1OC	PI4K2A inh -55.5, GLS inhibitor inconclusive
NC(=O)c1c(N)[nH]c(C(=O)c2ccccc2)c1-c1cccc2ccccc12	none (no result: USP1-UAF1 inh, Tb PGK inh, GLS inhibitor)
Clc1cccc(Cc2c(-c3ccco3)nc3ccc(Br)cn23)c1	GLS inhibitor 11.2µM (no result: USP1-UAF1 inh, Tb PGK inh)
CCC(=O)Oc1ccc(-c2cnc3ccccc3n2)cc1	PI4K2A inh -65 (no result: Tb PGK inh)
COc1ccccc1C(=O)Nc1nc2ccccc2[nH]1	Tb PGK inh 7.94µM, PI4K2A inh -90.8
O=C(CSc1nc(-c2ccccc2)nc2c1Cc1ccccc1O2)Nc1ccc(C(=O)O)cc1	USP1-UAF1 inh inconclusive, Tb PGK inh inconclusive, GLS inhibitor inconclusive
Cc1cc(Br)ccc1-n1[nH]c(C)c(C=Nc2cccc3nsnc23)c1=O	USP1-UAF1 inh inconclusive, PI4K2A inh -54
Cc1ccc2cccc(Oc3ncnc4scc(-c5ccccc5)c34)c2n1	none
C[C@]12C=CC(=O)C=C1[C@@H](F)C[C@@H]1[C@@H]2[C@@H](O)C[C@@]2(C)[C@H]1CC[C@]2(O)C(=O)CO	none (no result: USP1-UAF1 inh, Tb PGK inh)
C=C1C[C@@]23CC[C@H]4[C@@](C)(CCC[C@@]4(C)C(=O)O)[C@@H]2CC[C@]1(O)C3	none (no result: USP1-UAF1 inh, Tb PGK inh, GLS inhibitor)
NS(=O)(=O)c1ccc(NC2=CC(=O)C(=O)c3ccccc32)cc1	USP1-UAF1 inh 8.91µM, PI4K2A inh inconclusive
Cn1cc(S(C)=O)c(=O)c2ccc(F)cc21 (stereo unspecified)	none (no result: USP1-UAF1 inh, Tb PGK inh)
COc1cc(SC#N)ccc1N=Cc1c(C)[nH]n(-c2cccc3ccccc23)c1=O	PI4K2A inh -53
O=C(O)C1Nc2c(O)cccc2C2C=CCC12 (stereo unspecified)	Tb PGK inh inconclusive, PI4K2A inh inconclusive, GLS inhibitor 12.6µM
C=CC(=O)Nc1cc2c(Nc3ccc(F)c(Cl)c3)ncnc2cc1OCCCN1CCOCC1	none (no result: USP1-UAF1 inh, Tb PGK inh, GLS inhibitor)
O=C1CSc2ccc(S(=O)(=O)NCc3ccccc3Cl)cc2N1	none
CCOC(=O)[C@]12CCCC=C1N(CCCOC)C(=O)[C@@H]2CC(=O)NCc1ccc(OC)c(OC)c1	none (no result: USP1-UAF1 inh, Tb PGK inh, GLS inhibitor)
C=CCn1c(=O)[nH]c2nc3cc(N=CN(C)C)c(C)cc3nc2c1=O	USP1-UAF1 inh inconclusive
Cc1ccc(C(C)OC(=O)C2(C)CCC(C(=O)O)C2(C)C)cc1 (stereo unspecified)	none (no result: USP1-UAF1 inh, Tb PGK inh, GLS inhibitor)
CC(=NNC(=S)N1CCC1)c1ccccn1	PI4K2A inh -60.2
O=C(O)C1Nc2c(Cl)cc(Cl)cc2C2C=CCC12 (stereo unspecified)	USP1-UAF1 inh inconclusive, Tb PGK inh 25.1µM, GLS inhibitor 7.94µM
COc1ccc(Nc2c3c(nc4ccc(NC(=O)c5cc(Cl)ccc5OC)cc24)CCCC3)cc1OC	USP1-UAF1 inh inconclusive
O=S(=O)(c1ccc(NC(=S)N2CCN(c3ccc(O)cc3)CC2)cc1)N1CCOCC1	GLS inhibitor 7.08µM
O=c1c2cc(F)ccc2sn1-c1ccc(F)cc1	GLS inhibitor 10µM
CC(=O)c1cc(-c2ccc3[nH]ccc3c2)c(=O)n2c1CCC2	none (no result: USP1-UAF1 inh, Tb PGK inh, GLS inhibitor)
COc1ccccc1Nc1cc2cc(Br)ccc2c(=O)[nH]1	USP1-UAF1 inh 4.5µM, PI4K2A inh inconclusive
Nc1nc2ccc(O)cc2s1	GLS inhibitor 12.6µM
CC(=O)Oc1cc(C)c(OC(C)=O)c2ccccc12	none (no result: USP1-UAF1 inh, Tb PGK inh, PI4K2A inh)
Oc1cccc2[nH]ccc12	none (no result: USP1-UAF1 inh, Tb PGK inh, GLS inhibitor)
O=C(O)c1cc2nccc(-c3ccco3)n2n1	Tb PGK inh inconclusive, GLS inhibitor 11µM
O=S(=O)(O)CC(S)CS (stereo unspecified)	none (no result: USP1-UAF1 inh, Tb PGK inh, PI4K2A inh)
Cc1ccc(S(=O)(=O)N2CCCC(C(=O)NCCN3CCC(Cc4ccccc4)CC3)C2)cc1 (stereo unspecified)	none (no result: USP1-UAF1 inh, Tb PGK inh, GLS inhibitor)
